Several values for one entry are separate records, joined by “and”; a condition that tells them apart may be missing. Equal values may be shown once. More than one record can exist for a structure, and the calls need not agree. Activity calls are given as the source filed them. Entries that show only a call come without a potency. Unless noted, calls follow the shape of the dose curve; as a rule, active = well fitted curve in the direction sought with a large enough effect in the repeat runs; inconclusive = weak or mixed curves; inactive = no such curve, though single readings can be large; an effect the other way counts as inactive or inconclusive.
Tests used:
[1] = qHTS assay to identify small molecule antagonists of the glucocorticoid receptor (GR) signaling pathway - cell viability counter screen (AID 720693); also: nearly all actives have a fitted effect of over 55% in size; also: potency is read from the fitted curve at half-maximal effect
[2] = qHTS assay for identifying genotoxic compounds that show differential cytotoxicity against isogenic chicken DT40 cell lines with known DNA damage response pathways - wild type cell line (AID 743012); also: nearly all actives have a fitted effect of over 60% in size; also: potency is read from the fitted curve at half-maximal effect
Method in brief: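 CellTiter-Glo luminescence readout of viability in wild type DT40 cells after 40 h compound exposure at 37 C/5% CO2; 300 cells/well; reagent incubated 30 min at room temperature before reading.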

[3] = qHTS assay for identifying genotoxic compounds that show differential cytotoxicity against isogenic chicken DT40 cell lines with known DNA damage response pathways - Rev3 mutant cell line (AID 743014); also: nearly all actives have a fitted effect of over 55% in size; also: potency is read from the fitted curve at half-maximal effect
[4] = qHTS assay for identifying genotoxic compounds that show differential cytotoxicity against isogenic chicken DT40 cell lines with known DNA damage response pathways - Rad54/Ku70 mutant cell line (AID 743015); also: nearly all actives have a fitted effect of over 60% in size; also: potency is read from the fitted curve at half-maximal effect
[5] = qHTS assay to identify small molecule antagonists of the androgen receptor (AR) signaling pathway - cell viability counter screen (AID 743033; also: nearly all actives have a fitted effect of over 45% in size; also: potency is read from the fitted curve at half-maximal effect)
[6] = qHTS assay to identify small molecule antagonists of the androgen receptor (AR) signaling pathway using the MDA cell line - cell viability counter screen (AID 743041; also: nearly all actives have a fitted effect of over 45% in size; also: potency is read from the fitted curve at half-maximal effect)
Method in brief: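 qHTS viability read-out; MDA-kb2 AR-luc; R1881-stimulated; 16 h exposure at 37C, 0% CO2; CellTiter-Fluor, 30 min; fluorescence intensity.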

[7] = qHTS assay to identify small molecule antagonists of the thyroid receptor (TR) signaling pathway - cell viability counter screen (AID 743064); also: nearly all actives have a fitted effect of over 50% in size; also: potency is read from the fitted curve at half-maximal effect
Method in brief: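 In rat pituitary GH3.TRE-Luc reporter cells co-exposed to compound and 1 nM T3 for 23.5 h, cytotoxicity was assessed with CellTiter-Fluor in the same wells, read by fluorescence.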

[8] = qHTS assay to identify small molecule antagonists of the thyroid receptor (TR) signaling pathway (AID 743065); also: nearly all actives have a fitted effect of over 55% in size; also: potency is read from the fitted curve at half-maximal effect
Method in brief: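 GH3.TRE-Luc rat pituitary cells carrying two TR response elements driving luciferase were plated for 4 h, given compound plus 1 nM T3 (final), and incubated 23.5 h at 37 C. ONE-Glo luminescence measured reporter inhibition; CellTiter-Fluor fluorescence tracked cytotoxicity.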

[9] = system: thyroid hormone receptor (rat, GH3 cells); test: qHTS assay to identify small molecule agonists of the thyroid receptor (TR) signaling pathway (AID 743066; calls by dose curve; also: potency is read from the fitted curve at half-maximal effect)
[10] = qHTS assay to identify small molecule antagonists of the estrogen receptor alpha (ER-alpha) signaling pathway - cell viability counter screen (AID 743074; calls by dose curve; also: nearly all actives have a fitted effect of over 45% in size; also: potency is read from the fitted curve at half-maximal effect)
[11] = target: Estrogen receptor (Homo sapiens) (UniProt P03372); test: qHTS assay to identify small molecule agonists of the estrogen receptor alpha (ER-alpha) signaling pathway (AID 743075; calls by dose curve; also: potency is read from the fitted curve at half-maximal effect)
Estrogen receptor (Homo sapiens), sequence (P03372 whole entry, looked up): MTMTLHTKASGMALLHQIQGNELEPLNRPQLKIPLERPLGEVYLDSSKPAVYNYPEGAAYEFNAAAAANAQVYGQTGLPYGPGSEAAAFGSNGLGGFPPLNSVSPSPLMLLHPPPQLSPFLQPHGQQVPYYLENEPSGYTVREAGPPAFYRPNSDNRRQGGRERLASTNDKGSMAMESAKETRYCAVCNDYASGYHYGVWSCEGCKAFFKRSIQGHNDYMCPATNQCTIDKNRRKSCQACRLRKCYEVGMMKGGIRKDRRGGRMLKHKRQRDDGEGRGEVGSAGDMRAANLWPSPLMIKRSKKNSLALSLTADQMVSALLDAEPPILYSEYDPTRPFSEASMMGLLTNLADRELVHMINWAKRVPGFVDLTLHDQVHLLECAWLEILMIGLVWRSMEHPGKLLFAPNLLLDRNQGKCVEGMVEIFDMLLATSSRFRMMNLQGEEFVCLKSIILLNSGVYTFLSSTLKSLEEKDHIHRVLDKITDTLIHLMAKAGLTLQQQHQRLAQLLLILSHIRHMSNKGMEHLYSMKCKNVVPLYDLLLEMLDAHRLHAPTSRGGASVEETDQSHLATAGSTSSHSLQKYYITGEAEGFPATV

[12] = qHTS assay to identify small molecule antagonists of the estrogen receptor alpha (ER-alpha) signaling pathway using the BG1 cell line (AID 743080; calls by dose curve;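 also: BG1 cells stimulated with 17beta-estradiol alongside compound; series mostly up to about 70 µM; nearly all actives have a fitted effect of over 25% in size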)
Method in brief: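 BG1-Luc-4E2 cells (endogenous full-length ER-alpha, stable 4×ERE-luciferase) were starved 5 days in phenol-red-free medium with 10% charcoal-stripped FBS, plated 24 h, then given compound plus 17beta-estradiol for 21.5 h at 37 C; ONE-Glo luminescence read after 30 min.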

[13] = qHTS assay to identify small molecule antagonists of the estrogen receptor alpha (ER-alpha) signaling pathway using the BG1 cell line - cell viability counter screen (AID 743081);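 also: compound given together with 17beta-estradiol as the ER stimulus; series mostly up to about 70 µM; nearly all actives have a fitted effect of over 45% in size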
Aromatase (Homo sapiens) = Aromatase (Homo sapiens) (UniProt P11511); test: qHTS assay to identify aromatase inhibitors (AID 743083); also: nearly all actives have a fitted effect of over 55% in size; also: potency is read from the fitted curve at half-maximal effect
Aromatase (Homo sapiens), sequence (P11511 whole entry, looked up): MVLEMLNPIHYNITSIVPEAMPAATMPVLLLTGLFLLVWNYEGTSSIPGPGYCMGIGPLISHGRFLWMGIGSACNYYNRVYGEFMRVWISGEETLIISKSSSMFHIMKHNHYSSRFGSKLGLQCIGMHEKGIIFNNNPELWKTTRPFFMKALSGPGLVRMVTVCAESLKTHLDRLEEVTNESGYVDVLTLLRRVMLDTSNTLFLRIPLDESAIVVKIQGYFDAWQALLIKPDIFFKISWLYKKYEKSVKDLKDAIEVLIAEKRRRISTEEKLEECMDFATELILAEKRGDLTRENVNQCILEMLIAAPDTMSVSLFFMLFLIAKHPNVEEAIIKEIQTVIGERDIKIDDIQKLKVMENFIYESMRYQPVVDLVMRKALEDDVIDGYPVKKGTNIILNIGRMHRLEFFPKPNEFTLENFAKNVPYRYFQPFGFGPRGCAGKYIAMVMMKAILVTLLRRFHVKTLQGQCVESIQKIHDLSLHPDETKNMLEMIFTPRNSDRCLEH

[14] = qHTS assay to identify aromatase inhibitors - cell viability counter screen (AID 743084); also: potency is read from the fitted curve at half-maximal effect
[15] = target: Estrogen receptor (Homo sapiens) (UniProt P03372); test: qHTS assay to identify small molecule agonists of the estrogen receptor alpha (ER-alpha) signaling pathway using the BG1 cell line (AID 743079); also: nearly all actives have a fitted effect of over 20% in size; also: potency is read from the fitted curve at half-maximal effect
[16] = target: Estrogen receptor (Homo sapiens) (UniProt P03372); test: qHTS assay to identify small molecule antagonists of the estrogen receptor alpha (ER-alpha) signaling pathway (AID 743069; active = well fitted curve in the direction sought with a large enough effect in the signal ratio in the repeat runs, not every such curve was filed as active; inconclusive = weak or mixed curves, or effect the other way; inactive = no such curve, though single readings can be large or run the other way; the % refers to the signal ratio)
Method in brief: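 Screening used a UAS-driven beta-lactamase reporter integrated into HEK293 cells expressing ER-alpha, stimulated with 17beta-estradiol alongside test compounds over 18 hr at 37C; signal came from LiveBLAzer B/G FRET fluorescence.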

SMILES | Potency [1] | Potency [2] | Potency [3] | Potency [4] | Potency [5] | Potency [6] | Potency [7] | Potency [8] | Potency [9] | Potency [10] | Potency [11] | Potency [12] | Potency [13] | Potency (Aromatase (Homo sapiens)) | Potency [14] | Potency [15] | Potency [16]
CCOP(=S)(OCC)SCSc1cc(Cl)ccc1Cl | inactive | inactive | inactive | inactive | inactive | inactive | inactive | inactive | inactive | inactive | inactive | inactive | inactive | inactive | inactive | – | –
CCc1cnc(C2=NC(C)(C(C)C)C(=O)N2)c(C(=O)O)c1 (stereo not given) | inactive | inactive | inactive | inactive | inactive | inactive | inactive | inactive | inactive | inactive | – | – | inactive | inactive | inactive | – | –
CCOP(=O)(SC(C)CC)N1CCSC1=O (stereo not given) | inactive | inactive | inactive | inactive | inactive | inactive | inactive | – | – | inactive | – | – | inactive | inactive | inactive | – | –
CC(O)CN1CCN(CC(=O)[O-])CCN(CC(=O)[O-])CCN(CC(=O)[O-])CC1.[Gd+3] (stereo not given) | inactive | inactive | inactive | inactive | inactive | inactive | inactive | inactive | inactive | inactive and 21.3 µM (active) | inactive and 23.9 µM [inconclusive] (active) | inactive | inactive | inactive | inactive | inactive and 5.31 µM (active) | –
C[Si](Cn1cncn1)(c1ccc(F)cc1)c1ccc(F)cc1 | inactive | 12.6 µM (active) and 10.9 µM (active) | 3.98 µM (active) and 4.86 µM (active) | 8.92 µM (active) and 9.69 µM (active) | 14.3 µM (active) | inactive | 63.1 µM (active) | 28.2 µM (active) and 54.5 µM (active) | inactive | inactive | – | – | inactive | 316 nM (active) and 545 nM (active) | 63.1 µM (active) and inactive | – | –
NC(=O)CF | inactive | inactive | inactive | inactive | inactive | inactive | inactive | inactive | inactive | inactive | inactive | – | inactive | inactive | inactive | inactive | –
O=C(Cc1ccccc1)c1ccccc1 | inactive | inactive | inactive | inactive | inactive | inactive | inactive | inactive | inactive | inactive | inactive | – | inactive | inactive | inactive | – | –
O=C1NC(=O)C(=O)C(=O)N1 | inactive | inactive | inactive | inactive | inactive | inactive | inactive | – | inactive | inactive | inactive | inactive | inactive | inactive | inactive | inactive | inactive
Cc1ncc(C[n+]2csc(CCO)c2C)c(N)n1 | inactive | inactive | inactive | inactive | inactive | inactive | inactive | – | inactive | inactive | – | – | inactive | inactive | inactive | – | –
CCCCCCCCP(=O)(O)O | inactive | inactive | inactive | inactive | inactive | inactive | inactive | inactive | inactive | inactive | – | – | inactive | inactive | inactive | – | –
CC(C)(C#N)C(C)(C)C#N | inactive | inactive | inactive | inactive | inactive | inactive | inactive | inactive | inactive | inactive | – | – | inactive | inactive | inactive | – | –
COC1=CC(=O)O[C@@H](/C=C/c2ccc3c(c2)OCO3)C1 | inactive | inactive | inactive | inactive | inactive | inactive | inactive | 58.5 nM (active) | inactive | – | – | – | inactive | inactive | inactive | – | –
CCOC(=O)c1cncn1C(C)c1ccccc1 (stereo not given) | inactive | inactive | inactive | inactive | inactive | inactive | – | inactive | inactive | inactive | inactive | – | inactive | inactive | inactive | inactive | inactive
Cc1ccccc1 | inactive | inactive | inactive | inactive | inactive | inactive | inactive | inactive | inactive | inactive | – | – | inactive | inactive | inactive | – | –
CN(C)c1ccc(N=O)cc1 | 39 µM (active) and 43.6 µM (active) | 1.73 µM (active) and 1.93 µM (active) | 546 nM (active) and 1.93 µM (active) | 1.37 µM (active) and 1.72 µM (active) | 12.3 µM (active) and 43.6 µM (active) | 54.6 µM (active) and 27.3 µM (active) | 3.87 µM (active) and 9.69 µM (active) | 5.46 µM (active) and 12.2 µM (active) | 13.7 µM (active) | inactive | inactive | – | – | 9.72 µM (active) and 21.7 µM (active) | 6.13 µM (active) and 15.4 µM (active) | 12.2 µM (active) | –
